Records with an inconclusive call do not appear. Calls of active or inactive are those of the source. Unless noted, calls follow the shape of the dose curve; as a rule, active = well fitted cell-killing curve with a large enough effect; inconclusive = small, poorly fitted or top-dose-only effect; inactive = flat fitted curve, though single readings scatter.
Experiments:
[1] = Cell Viability - LYMP2-015 (AID 971);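 also: cells exposed to compound for 24 h; nearly all actives have a fitted effect of over 55% in size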
Summary of the method: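 Acute toxicity was scored as a concentration-dependent drop in intracellular ATP in lymphoblastoid cells after 24 hr compound exposure in complete medium. Detection used CellTiter-Glo luciferase luminescence.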

[2] = Cell Viability - LYMP2-019 (AID 973);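 also: cells exposed to compound for 24 h at 37 °C; nearly all actives have a fitted effect of over 55% in size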
Summary of the method: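 Cells plated at 2500/well and allowed 5 hr at 37 C before compound addition. After 24 hr incubation, CellTiter-Glo reagent was added, plates sat 30 min at room temperature, and luminescence was recorded.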

[3] = Cell Viability - LYMP2-023 (AID 975);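 also: cellular ATP measured by luciferase luminescence as viability proxy; cells exposed to compound for 24 hours at 37 °C; nearly all actives have a fitted effect of over 55% in size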
Summary of the method: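 Concentration-dependent drop in intracellular ATP measures acute cytotoxicity in a human lymphoblastoid line treated for 24 hours in complete culture medium. AC50 values are taken from Hill-equation fits of qHTS data.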

[4] = Cell Viability - LYMP2-025 (AID 976);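 also: cells exposed to compound for 24 h at 37 °C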
Summary of the method: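 In qHTS format, LYMP2-025 lymphoblastoid cells in complete culture medium received compound for 24 hr; ATP-based CellTiter-Glo signal gave viability, with AC50 derived by Hill equation.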

[5] = Cell Viability - LYMP2-002 (AID 977);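 also: compound exposure lasted 24 h at 37 °C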
Summary of the method: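 Cytotoxicity is scored as concentration-dependent loss of cellular ATP in a human lymphoblastoid line after 24 hr compound treatment at 37 C. AC50 is obtained by modelling concentration-response data with the Hill equation.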

[6] = Cell Viability - LYMP2-008 (AID 980);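 also: cells exposed to compound for 24 h at 37 °C; nearly all actives have a fitted effect of over 60% in size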
Summary of the method: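 Acute cytotoxicity is scored as concentration-dependent loss of cellular ATP in a human lymphoblastoid line after 24 hr treatment at 37 C. ATP is quantified by luciferase luminescence.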

[7] = Cell Viability - LYMP2-010 (AID 981);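 also: cells exposed to compound for 24 hours at 37 °C; nearly all actives have a fitted effect of over 55% in size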
Summary of the method: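 Acute toxicity is scored as a concentration-dependent loss of cellular ATP in human lymphoblastoid cells after 24 hr compound exposure in complete medium. Tetraoctylammonium bromide is the positive control.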

[8] = Cell Viability - LYMP2-012 (AID 982)
[9] = Cell Viability - LYMP2-014 (AID 983);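 also: cells exposed to compound for 24 h at 37 °C; nearly all actives have a fitted effect of over 50% in size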
Summary of the method: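 Decrease in intracellular ATP after 24 hr treatment at 37 C, measured by luciferase luminescence, indicated cytotoxicity. Concentration-response data were fitted with the standard Hill equation to give AC50.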

[10] = Cell Viability - LYMP2-016 (AID 984)
Summary of the method: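 Cells were seeded at 2500 per well and rested 5 hr before a 24 hr compound exposure at 37 C. Viability was then gauged as cellular ATP by luciferase luminescence, with AC50 values fitted to the Hill equation.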

[11] = Cell Viability - LYMP2-018 (AID 985); also: nearly all actives have a fitted effect of over 50% in size
Summary of the method: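 Acute cytotoxicity is scored as a concentration-dependent drop in intracellular ATP after 24 hr exposure of the lymphoblastoid line in complete culture medium, measured by luciferase luminescence. Potency is expressed as AC50 from Hill modelling.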

[12] = Cell Viability - LYMP2-024 (AID 988); also: nearly all actives have a fitted effect of over 60% in size
Summary of the method: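 Acute toxicity is measured as concentration-dependent loss of intracellular ATP in a human lymphoblastoid line treated 24 hours at 37 C. Luciferase luminescence quantifies ATP; AC50 values come from standard Hill-equation modelling.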

[13] = Cell Viability - LYMP2-026 (AID 989);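 also: cells exposed to compound for 24 h at 37 °C; nearly all actives have a fitted effect of over 50% in size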
Summary of the method: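 Concentration-dependent loss of intracellular ATP in human lymphoblastoid cells after 24 hr at 37 C, quantified by luciferase luminescence. AC50 derived from standard Hill equation.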

[14] = Cell Viability - LYMP1-002 - Assay at 24 hr (AID 993)
Summary of the method: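 qHTS, LYMP1-002 lymphoblastoid, 24 h cpd, 37 C, CellTiter-Glo ATP luminescence; AC50 via Hill eq.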

[15] = Cell Viability - LYMP1-002 - Assay at 40 hr (AID 994); also: nearly all actives have a fitted effect of over 60% in size
Summary of the method: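 Viability in the human lymphoblastoid line was measured as intracellular ATP via CellTiter-Glo after 40 hr compound exposure. Tetraoctylammonium bromide served as positive control.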

[16] = qHTS profiling of the MIPE4 collection as inhibitors of Plasmodium falciparum (3D7) proliferation (AID 743344; call rule not given here); conditions: P. falciparum 3D7 in erythrocytes, SYBR Green DNA fluorescence, 72 h; at 28.5 µM (top of the series) unless noted
Summary of the method: (§1)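 Erythrocytes infected with P. falciparum (0.3% parasitemia, 2.5% hematocrit) incubated with compounds 72 h at 37 C, 5% CO2. Lysis with saponin/Triton buffer containing SYBR Green I, overnight at room temperature in the dark; DNA fluorescence (485/535 nm) normalised to 0.29 uM artemisinin and DMSO.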

[17] = qHTS profiling of the MIPE4 collection as inhibitors of Plasmodium falciparum (DD2) proliferation (AID 743345; call rule not given here); conditions: P. falciparum Dd2 in erythrocytes, SYBR Green DNA, 72 h; at 28.5 µM (top of the series) unless noted
Summary of the method: as §1

[18] = qHTS profiling of the MIPE4 collection as inhibitors of Plasmodium falciparum (DD2) proliferation (Rep 2) (AID 743346; call rule not given here); conditions: P. falciparum Dd2 in erythrocytes, SYBR Green DNA, 72 h; at 28.5 µM (top of the series) unless noted
Summary of the method: as §1

[19] = qHTS profiling of the MIPE4 collection as inhibitors of Plasmodium falciparum (HB3) proliferation (AID 743347; call rule not given here); conditions: P. falciparum HB3 in erythrocytes, SYBR Green DNA, 72 h; at 28.5 µM (top of the series) unless noted
Summary of the method: as §1

[20] = qHTS profiling for inhibitors of Plasmodium falciparum (3D7) proliferation (AID 743322);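 also: infected erythrocytes exposed to compound for 72 h before lysis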; conditions: P. falciparum 3D7 proliferation; at 28.7 µM (top of the series)
Summary of the method: as §1

CC(C)(c1ccc(OCC2CO2)cc1)c1ccc(OCC2CO2)cc1 (stereo not given)
inactive: outcome [1] | outcome [2] | outcome [3] | outcome [4] | outcome [5] | outcome [6] | Potency [7] | outcome [8] | outcome [9] | outcome [10] | outcome [11] | outcome [12] | outcome [13] | outcome [14] | Potency [15]

Cc1ncc(C[n+]2csc(CCO)c2C)c(=O)[nH]1
96.7%: parasite growth, % of DMSO control [16]
113%: parasite growth, % of control (lower = inhibition) [18]
104%: parasite growth remaining, % of DMSO control (lower = more inhibition) [17]
73.2%: growth, % of control [19]

CCCCC[C@H]1C(=O)O[C@H](C)[C@H](NC(=O)c2cccc(NC=O)c2O)C(=O)O[C@@H](C)[C@@H]1OC(=O)CC(C)C
20.4%: remaining parasite growth % (stronger effect = lower value) [20]
